In PubChem BioAssay:
For some assays here: Measured potencies and affinities stand elsewhere. Activity calls are given as the source filed them.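 The calls were made as follows, unless noted: active = compounds killing one labelled cell type while sparing the other, by normalised counts and ratio limits, not self-fluorescent; inactive = the rest.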

What was measured:
[1] = polyglutamine-triggered caspase-3 activation inhibitors, cell-based (AID 1583); settings: polyglutamine-induced caspase-3 activation, cell assay; stronger effect = higher value;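 tested at 10 µM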
[2] = suppressors of polyQ aggregation in yeast, 75Q-TubU reporter (AID 1593); settings: Yeast 75Q polyglutamine aggregation reporter
[3] = rescue of polyQ-huntingtin neuronal dysfunction in worms, whole organism, C. elegans mechanosensory neurons, N-terminal huntingtin (AID 1599); settings: touch response, stronger effect = higher value
[4] = inhibitors of mitochondrial cytochrome c release, biochemical, purified mitochondria (AID 1603); settings: stronger effect = lower value;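 also: mouse liver mitochondria challenged with calcium chloride; signal normalized to the plate average as 100%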
[5] = inhibitors of polyQ protein aggregation (AID 1604); settings: polyglutamine-induced protein aggregation inhibition assay; stronger effect = higher value; tested at 2.5 µM
[6] = enhancers of glutamate uptake in motor neurons, MN-1 cell line (AID 1612); settings: MN-1 motor neuron cells, stronger effect = higher value;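 also: tested at 1 µM final; 0% = mean of DMSO vehicle wells on each plate; positive means more glutamate uptake than control and negative means less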
[7] = reducers of polyQ inclusions in PC12 cells, cell-based, NGF-treated PC12, GFPQ80 (AID 1614); settings: PC12 NGF-treated GFP-polyQ80 inclusion reduction;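 also: lower means fewer inclusions and 0 means no inclusions at all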
[8] = suppressors of polyglutamine aggregation in yeast, 75Q-TubH (AID 1616); settings: S. cerevisiae 75Q-TubH polyglutamine aggregation suppression; stronger effect = higher value
[9] = differential killing of epithelial or mesenchymal cells, primary screen, imaging, PC-3E GFP, TEM4-18 mCherry, co-culture (AID 1345086); settings: imaging cell counts, at 1 µM; for red/green cell ratio (normalised): actives lie on both sides, counts scaled to control wells, 1 = unselective;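 as to all read-outs here: cells exposed to compound for 72 h before imaging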;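 as to red/green cell ratio (normalised): normalised mesenchymal count divided by normalised epithelial count so high means epithelial killing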
[10] = liver-stage malaria parasite growth inhibition, primary screen, cell-based, HepG2, luciferase luminescence, HepG2 viability (AID 624349; in the data active = parasite load remaining mostly below about 12%, no sharp cut-off; inactive = mostly above about 10%;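 also: 100% = mean of DMSO negative control wells on the same plate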); settings: P. berghei liver stage in HepG2, luciferase luminescence, concentration not given here; parasite load remaining: stronger effect = lower value; viability: measured here: HepG2 viability without parasites
[11] = measured here: epithelial PC-3E GFP cell survival
[12] = measured here: mesenchymal TEM4-18 mCherry cell survival

| SMILES | inhibition [1] [%] | score [2] | rescue above control [3] | cytochrome c release ratio [4] | inhibition of aggregation [5] [%] | glutamate uptake change [6] [%] | inclusion score [7] | aggregation suppression score [8] | red/green cell ratio (normalised) [9] | normalised cell number [9, 11] | normalised cell number [9, 12] | parasite load remaining [10] | viability [10] [%] |
| --- | --- | --- | --- | --- | --- | --- | --- | --- | --- | --- | --- | --- | --- |
| CC1(C)C2CC[C@]3(C)C(C(=O)C=C4[C@H]5C[C@@](C)(C(=O)O)CC[C@]5(C)CC[C@]43C)[C@@]2(C)CC[C@@H]1O (some centres undefined) | -22.8 | 2.14 | 0.7 | 1.2 | 25.5 | -60.4 | 2 | 0.949 | 1.07 (inactive) | 1.03 | 1.11 |  |  |
| NC[C@H]1O[C@H](O[C@H]2C(O[C@@H]3O[C@H](CO)[C@@H](O)[C@H]3O)[C@@H](O)[C@H](N)C[C@@H]2N)[C@H](N)[C@@H](O)[C@@H]1O (some centres undefined) | -18.6 | 1.41 | -3.87 | 0.95 | 51 | -16.8 | 2 | 0.969 | 0.87 (inactive) | 1.26 | 1.1 | 166% (inactive) | 89 |
| NC(COCc1ccccc1)C(=O)O (centres undefined) | 2.09 | 1.43 | 1.64 | 0.75 | 85.8 | 3.63 | 2 | 1.4 | 0.87 (inactive) | 1.19 | 1.04 |  |  |
| CC(=O)N[C@@H]1[C@@H](C(O)[C@H](O)CO)O[C@](O)(C(=O)O)C[C@@H]1O (some centres undefined) | 7.5 | 1.07 | -7.75 | 0.26 | -20.4 | 11.8 | 2 | 0.464 | 0.94 (inactive) | 1.19 | 1.12 |  |  |
| CC(=O)[C@@]1(O)CCC2C3C=C(Cl)C4=CC(=O)[C@@H]5CC5[C@]4(C)C3CC[C@@]21C (some centres undefined) | 39.2 | 0.81 | 12.8 | 1.45 | 9.8 | -5.81 | 2 | 0.681 | 0.82 (inactive) | 1.07 | 0.88 | 143% (inactive) | 89.2 |
| CC(=O)O[C@@H]1CC2C(C)(C)C(=O)C=C[C@]2(C)C2CC[C@@]3(C)[C@H](c4ccoc4)OC(=O)[C@H]4O[C@]43[C@@]21C (some centres undefined) | -6.23 | 0.97 | -3.01 | 1.1 | 36 | -11.6 | 2 | 0.57 | 1.12 (inactive) | 0.89 | 0.99 | 2.66% (inactive) | 98.4 |
| C[C@@H]1CC[C@@]2(OC1)OC1CC3C4CC=C5C[C@@H](O)CC[C@]5(C)C4CC[C@]3(C)C1[C@@H]2C (some centres undefined) |  |  |  |  |  |  |  |  | 1.13 (inactive) | 1.02 | 1.16 | 131% (inactive) | 91.4 |
| CC(=O)Oc1ccc2c(c1)CCC1C2CC[C@@]2(C)C1CC[C@@H]2OC(C)=O (some centres undefined) | 10.6 | -0.45 | 6.23 | 1 | 65.2 | -3 |  | 0.34 | 0.86 (inactive) | 1.29 | 1.12 | 102% (inactive) | 70.5 |
